Source: PubChem (National Center for Advancing Translational Sciences (NCATS))
Shown are actives, neighbours in structure and some others; about 7.3% of the full set was active somewhere.
Vaccinia mCherry = qHTS for Stage-Specific Inhibitors of Vaccinia Orthopoxvirus: mCherry Reporter Primary qHTS | 0.63% of 310,000 active | Vaccinia virus mCherry reporter infection, fluorescence | Potency, µM (titrated, usually from 36.5 µM), for the others: at the highest dose activity change, negative = inhibition, most hits filed as inhibitors; calls by dose curve; tested in A549 cells; further: potency means the concentration at half of the fitted maximal effect; nearly all actives have a fitted effect of over 35% in size
HCV inhibitor = qHTS Assay for Inhibitors of Hepatitis C Virus (HCV). Huh7.5.1 HCVcc-Cre infection, luciferase reporter, 44 h. Potency, µM (titrated, usually from 41.8 µM), without a hit: top-dose activity change, negative = inhibition, usual class: inhibitors. 3.4% of 340,000 active; active means well fitted inhibition curve with a large enough effect; inconclusive means small, poorly fitted or top-dose-only effect, or another doubt; inactive means no such curve, though single readings can be large or run the other way; further: potency means the concentration at half of the fitted maximal effect
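Cells seeded at 1,000/well and cultured 4 h, then compounds added followed by HCVcc-Cre virus (~0.5 moi). After 44 h further culture, luciferase substrate was added, plates held 15 min at room temperature, and luminescence read for 15 sec.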
VACV Venus inh = qHTS for Stage-Specific Inhibitors of Vaccinia Orthopoxvirus: Venus Reporter Primary qHTS; Potency, µM (series often up to 36.5 µM), inactives show at the highest dose activity change, negative = inhibition, most hits filed as inhibitors; 0.46% of 330,000 active; AID 720580, 2013; Vaccinia virus Venus reporter expression, fluorescence; calls by dose curve; tested in A549 cells; further: potency means the concentration at half of the fitted maximal effect; nearly all actives have a fitted effect of over 30% in size
FMDV inh = High Throughput Screening for Foot and Mouth Disease Virus Antivirals; FMDV antiviral cell-based qHTS; AID 1159524, 2015; 1.2% of 410,000 active; Potency, µM (titrated, usually from 57.9 µM), for the others: at the highest dose activity change, negative = inhibition, usual class: inhibitors; calls by dose curve; tested in HEK293T cells; further: read-out not given here; potency means the concentration at half of the fitted maximal effect; nearly all actives have a fitted effect of over 45% in size
HCMV inh = qHTS Assay for inhibitors of the human cytomegalovirus (HCMV); HFF cells, HCMV-luciferase reporter, 72 h; active compounds read low; activity change, negative = inhibition, % at 57.5 µM; 4.5% of 410,000 active; in the data active means activity change below about -60%; inconclusive means no clear call, values can overlap the other calls; inactive means above about -39%
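Screen run at 2 compound doses on HFFs infected with reporter HCMV, MOI 1 PFU/cell. Luciferase activity from cell lysates at 72 h post infection gave inhibition relative to buffer-only and Salinomycin wells.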
* = called active by the depositor; i = inactive; u = inconclusive; x = not tested or not shown; [ ] = dose if it differs, or a comment. On the % scale 0 is the no-effect control and ±100 the full control effect.

SMILES	Vaccinia mCherry	HCV inhibitor	VACV Venus inh	FMDV inh	HCMV inh
CCCn1c(CN2CCN(C(=O)OCC)CC2)nc2cc([N+](=O)[O-])ccc21	-22.3%	u	-10.1%	u	-76.4*
CCc1ccc(NC(=O)c2cnc(N3CCN(c4ccccn4)CC3)c3ccccc23)cc1	-30.0%	4.47µM*	u	11.2µM*	-19.2
C[C@H](CO)N1C[C@H](C)[C@H](CN(C)S(=O)(=O)c2cccc(F)c2)Oc2ncc(-c3cccc(C(=O)N(C)C)c3)cc2C1=O	-10.6%	x	-3.0%	12.3%	16.0
COc1ccc(CNC(=O)CCCCCn2c(=O)[nH]c3ccccc3c2=O)cc1	-16.7%	x	-8.5%	0.0%	29.6
COc1ccc(/C=C/C(=O)Nc2ccc(S(=O)(=O)N3CCOCC3)cc2)c(OC)c1	x	10µM*	x	-23.2%	u
COc1ccc(/C=C/C(=O)Nc2cccc(S(=O)(=O)N3CCCC3)c2)cc1OC	i	10µM*	-21.0%	u	u
Cc1ccc(-c2csc3ncnc(NCCN4CCOCC4)c23)cc1	-22.9%	u	-17.9%	-6.9%	-70.3*
O=C(Nc1ccncc1)c1c(F)c(F)c(F)c(F)c1F	6.31µM*	-3.8%	u	u	-11.3
Brc1cc2c(cc1CN1CCN(c3ccccc3)CC1)OCCO2	u	2.6%	4.9%	-28.4%	26.7
O=C(OCn1ncc(Br)c(Br)c1=O)c1ccc(F)cc1	11.2µM*	u	10µM*	14.1µM*	x
O=C(Nc1cc(Cl)cc(Cl)c1)c1cnn2c1NC(=C1CC1)C=C2C(F)F	-7.6%	x	-7.7%	x	x
COCCNC(=S)N/N=C(\C)c1ccc2cc(OC)ccc2c1	u	u	-24.5%	-26.3%	-74.9*
O=C1NC[C@H](CCCCN2C[C@@H](Cc3ccccc3)N(CC3CCCCC3)C(=O)C2=O)N(CCC2CCCCC2)C1=O	-6.2%	x	-1.5%	-2.8%	-12.4
Cc1c2cnn(CC(=O)N3CCOCC3)c(=O)c2c(C)n1Cc1ccc(F)cc1	x	x	x	x	-5.4
CC(=O)Nc1cccc(C(=O)/C=C/c2ccc(Br)cc2)c1	22.4µM*	u	11.2µM*	25.1µM*	-71.4*
CCN(C(=O)/C=C/c1ccc2c(c1)OCO2)c1ccccc1	i	-6.2%	-21.5%	9.7%	-70.6*
Cc1nn2cc(-c3ccc(OC(C)C)cc3)nc2s1	-17.2%	x	-13.5%	-50.1%	-32.9
C/C(=N\Nc1nc(C)cc(-c2ccccc2)n1)c1ccccc1	i	15.8µM*	-13.5%	14.2%	u
COc1cccc2c3c(c(C)nc12)CCN3c1ccccc1	-6.3%	u	-9.8%	-23.3%	-77.8*
O=C(NC1CCCc2ccccc21)c1ccccc1OC(F)F (stereo not drawn)	u	-0.3%	-6.4%	32.1%	-28.9
Cn1c(-c2cccs2)[n+](C)c2ccccc21	-14.4%	11.2µM*	-23.1%	-5.3%	-8.0
COc1ccc(NC(=O)c2n[nH]c(=O)c3ccccc23)cc1S(=O)(=O)N1CCCCC1	u	11.2µM*	-26.6%	u	-17.0
CCC1CN(C(=O)N2CCC(C(=O)NCCCc3ccccc3)CC2)c2cc(C)ccc2O1 (stereo not drawn)	-2.3%	x	-10.8%	u	-16.0
CCOc1ccc(C(=O)Nc2cccc(NC(=O)c3ccc(C(C)(C)C)cc3)c2)cc1Br	-6.2%	x	-14.5%	4.4%	75.0
C/C(=N\NC(N)=S)c1ccc(Cl)s1	0.355µM*	-10.4%	u	-25.2%	-67.5*
Cc1cccc(N2CCN(C(=O)Cn3cnc4sc(C)c(S(=O)(=O)N5CCN(c6ncccn6)CC5)c4c3=O)CC2C)c1 (stereo not drawn)	-21.6%	x	-18.5%	-19.2%	-8.3
CCC(C)(C)c1ccc(OCCCC[n+]2cccc(C)c2)c(C(C)(C)CC)c1	u	u	u	31.6µM*	-101.4*
COc1ccc([C@@H]2[C@@H](C(=O)N3CCOCC3)CC(=O)N2C(=O)/C=C/c2ccccc2)cc1	x	x	x	x	-29.0
CCOC(=O)c1cccc(NC(=O)c2ccc3c(c2)nnn3C2CCCC2)c1	-13.0%	x	-8.0%	-103.8%	-14.5
O=C(O)CSCC(=O)Nc1ccc(C2CCCCC2)cc1	-7.4%	14.8%	-10.2%	1.12µM*	-92.0*
